Assay results published in the supplement of paper PMC3334620.
Over roughly 33,000 sequences, “E-score (-0.5 to 0.5)” has its median near -0.012; the highest 2% begin near 0.29. Only a selection was taken, and the highest values are over-represented in it overall.

Target: T1, Ybr033w (UniProt P38073)
T1 sequence: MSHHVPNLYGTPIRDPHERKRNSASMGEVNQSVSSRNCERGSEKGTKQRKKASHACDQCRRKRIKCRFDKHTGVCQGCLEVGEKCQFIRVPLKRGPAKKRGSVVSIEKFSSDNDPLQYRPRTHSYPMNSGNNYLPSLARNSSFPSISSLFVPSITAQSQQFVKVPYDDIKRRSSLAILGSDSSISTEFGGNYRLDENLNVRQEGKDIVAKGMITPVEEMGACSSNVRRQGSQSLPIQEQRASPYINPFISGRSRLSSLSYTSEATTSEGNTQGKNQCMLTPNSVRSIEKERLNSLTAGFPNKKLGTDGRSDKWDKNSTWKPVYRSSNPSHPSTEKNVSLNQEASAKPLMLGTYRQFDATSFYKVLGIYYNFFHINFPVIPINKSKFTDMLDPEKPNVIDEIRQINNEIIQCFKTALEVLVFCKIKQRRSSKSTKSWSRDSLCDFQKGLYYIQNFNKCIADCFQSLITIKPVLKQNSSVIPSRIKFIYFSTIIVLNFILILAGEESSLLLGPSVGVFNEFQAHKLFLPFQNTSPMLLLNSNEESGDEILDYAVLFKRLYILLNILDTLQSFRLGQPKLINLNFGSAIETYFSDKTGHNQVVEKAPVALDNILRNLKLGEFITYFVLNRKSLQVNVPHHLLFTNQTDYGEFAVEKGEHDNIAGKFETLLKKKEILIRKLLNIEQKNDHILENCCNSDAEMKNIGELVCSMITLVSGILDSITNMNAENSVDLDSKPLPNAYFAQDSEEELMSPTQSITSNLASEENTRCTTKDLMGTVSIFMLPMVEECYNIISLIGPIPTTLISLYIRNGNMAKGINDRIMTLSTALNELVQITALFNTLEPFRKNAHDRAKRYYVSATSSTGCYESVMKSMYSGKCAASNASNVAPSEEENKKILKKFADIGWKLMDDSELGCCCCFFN
Assay: PBM E-score (8-mer binding enrichment) (E-score (-0.5 to 0.5)); higher = stronger / more preferred TF binding
Conditions: protein concentration: 200 nM; construct: GST-full length
Description: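 Universal 'all 10-mer' protein binding microarrays (Agilent AMADID 015681) probed with GST-tagged S. cerevisiae TFs (full-length or DBD) made by in vitro transcription/translation (PURExpress), about 100-200 nM. Bound TF was detected with fluorescent anti-GST. Each ungapped 8-mer (which stands for itself and its reverse complement) is scored by the PBM enrichment score (E-score), a modified Wilcoxon-Mann-Whitney statistic from -0.5 to +0.5, computed with the Universal PBM Analysis Suite. Scale: above 0.35 generally sequence-specific binding.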

Sequence | PBM E-score
CATCGTAC | 0.0156
AGTAATAA | 0.18
ATACTTTG | 0.297
GATTAAAC | 0.17
GTGCCCGA | -0.142
AACGCGAT | 0.0217
GATCTTGC | 0.0857
ATGCTTCA | 0.0658
CAGATTAG | -0.134
AGATCGAG | 0.0958
GATATTGA | 0.177
ACATCGGG | -0.0939
CAAAAATA | 0.316
CGGAAGAA | 0.462
AATTAAAG | 0.217
ACCCCCTG | -0.454
TCATAAGA | 0.114
CATCTTCC | 0.0897
TCGAACAA | 0.138
AATACTCG | 0.22
CCGCGTGC | -0.231
CCCAAGAG | -0.146
GAAAAATC | 0.381
CCGGATGA | 0.289
AAGTGAAA | 0.29

Sequence | PBM E-score
AGAACTAT | 0.275
AGTTAAAA | 0.298
ATTACTCC | 0.23
ACCACGAG | 0.0793
ATATTGAA | 0.189
AATTTATC | 0.398
AGTCTGTC | -0.0266
CTGAGCAA | -0.0556
CAGATATG | -0.0501
ACAGTCGT | -0.164
AGAAATAT | 0.299
GTACCACA | 0.121
GAACGGAA | 0.0333
ATTGAGTC | -0.0117
CAAGTTAG | 0.0992
ATTAACGG | 0.159
ATTGGTCG | -0.0127
ATTCTCCA | 0.175
ATTCGTGG | 0.0347
ACGAACAT | 0.151
CATTTCCG | 0.12
AATATTCC | 0.45
TGGATCAA | 0.377
CACCTATA | 0.0106
AATTAAAA | 0.112

Sequence | PBM E-score
GGGTGAGA | -0.224
AAGTTTAC | 0.154
CCGGATCA | 0.345
ATTATGTC | 0.17
AACTTGGT | 0.168
ATATATCC | 0.372
CCGCCTGA | -0.172
CTTTAGTA | 0.0159
GCGCTCTA | -0.159
CTGTTGTC | -0.0159
ATCTAAGC | 0.0351
ATATTACG | 0.333
TCTGGGAA | -0.0142
ATAAAGTA | 0.306
AGGAACAA | 0.402
GAAATTAC | 0.255
CACTCTTA | 0.0582
AGTGGTCA | -0.103
GTAAAGTA | 0.174
CTCAAAAC | 0.217
TTCCACAA | 0.314
TATATTGA | 0.275
AGGTCTTG | -0.128
GGTAATAA | 0.228
AGAAACCC | 0.0994

Sequence | PBM E-score
CTAGAGGA | -0.102
AGGAATAA | 0.364
ACAATATA | 0.264
AGATTCTA | 0.106
ATTTGTTA | 0.185
CAATTATA | 0.28
AAGGGCAG | -0.151
ACCCGAAG | -0.0833
CAACAAAC | 0.161
AACTCTCT | 0.0664
GGGGAATA | -0.0146
CTGGAACC | -0.209
AGTAATAT | 0.336
GAGTAGTA | 0.163
ATCAATTC | 0.125
ATGGGGTG | -0.195
AAAATATG | 0.299
ATGCCATG | -0.0545
AATAATGT | 0.183
AAGTCCAC | -0.0692
AACTTGAC | -0.0113
ATATAAAT | 0.34
CTGTGTTA | -0.00531
AGCTAAGG | -0.119
AATACAAC | 0.271

Sequence | PBM E-score
AGCTGCCA | -0.135
CTGGCAGA | -0.00651
GTACCCAC | -0.116
AATACTCA | 0.229
TTACCAAA | 0.235
TTATATAA | 0.411
GTTAATGA | 0.12
ATTTTGTG | 0.291
ATAATATA | 0.321
CCAGAATA | 0.0783
TTCCAGAA | 0.294
AATTCCGT | 0.312
AATAAAAG | 0.0821
TATTCCGA | 0.398
GGACCGAA | 0.061
TATACTGA | 0.351
AAATTACC | 0.164
CATATACA | 0.324
ATTAAAAC | 0.272
AAAAAGTC | 0.22
TATAGGAA | 0.232
ACCTTGAA | 0.102
AAATTATC | 0.418
AATAAATG | 0.194
ATCAATAG | 0.178

Sequence | PBM E-score
ACAAAGAC | 0.0319
GATCTAGA | 0.0239
CGGCTATA | -0.0713
GAGTCGAA | 0.173
GCTTTCCC | -0.253
ATACATAC | 0.0684
AAGCGCAG | 0.127
GTTCCTAA | 0.125
ACTAATAC | 0.228
CTATATTA | 0.284
CCGAATAG | 0.0196
AAATTTCG | 0.139
ATATTCCC | 0.329
ATAATCGG | 0.162
GTACGCTA | -0.178
CTGGGAAA | 0.135
GCTTAACA | 0.0687
ATCTTCCA | 0.249
CATAATTA | 0.284
CTCCAGTA | 0.109
GAGCTGCA | -0.284
CCCCACAA | -0.229
CGATAATA | 0.0851
GTTAATTA | 0.266
CACGAGTA | 0.0368

Sequence | PBM E-score
ATTTTCCA | 0.361
CGATTGGC | -0.0233
CAAGGAAA | 0.162
ACCCTACT | 0.0025
ACGATCTA | -0.0695
ACCAAGTC | 0.139
GAAATCTA | 0.116
CGTGGTTA | -0.0128
TGAGGACA | 0.00432
ACTTATAA | 0.305
GAGGCCTC | -0.37
AGGAGCGG | -0.359
CGGGTAGA | -0.0322
CTATTTTA | 0.252
GGGATCAA | 0.242
CAAAATTG | 0.0527
ATAATAGA | 0.223
TCCAGACA | -0.127
ATTGGCTA | 0.117
AATATCAT | 0.294
CTAACGAA | 0.0607
AATAGTGG | 0.0387
